From PubChem BioAssay
Most compounds without a hit are left out; they make up all but 6% or so of the library.
HEK293 cAMP ctrl = counter-screen for TSHR agonists: cAMP increase in parental HEK293; parental HEK293 CNG cAMP sensor, membrane potential fluorescence; Potency, µM (doses to about 57.1 µM), inactives show at the top dose activation, hits mostly activators; 73,000 compounds, 2.5% hits; AID 938; also: % of control where 0% means no effect; nearly all actives have a fitted effect of over 55% in size
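Parental HEK 293 cells stably expressing a cAMP-gated CNG channel were loaded with membrane potential dye containing 100 uM RO 20-1724 for 60 min. Compound added for 30 min; depolarization read as fluorescence intensity at 590 nm.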
ERK AVP block = inhibitors of vasopressin-stimulated ERK signaling pathway. HEK293-V1b, vasopressin-stimulated pERK AlphaScreen. Potency, µM (doses to about 57.5 µM), without a hit: at the top dose activity, negative = inhibition, most hits filed as inhibitors. 72,000 compounds, 0.99% hits; also: % is scaled to controls: 0 for no effect and ±100 for the full control effect; nearly all actives have a fitted effect of over 55% in size
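qHTS, compounds titrated on V1b-expressing HEK293 cells. Preincubation 30 min at 37C, vasopressin 25 nM for 5 min, lysis 10 min, bead incubation 5 hr at room temperature.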
CRE Fsk mod = CRE-bla signaling modulation under forskolin stimulation; CHO CRE-bla reporter (cAMP response element driving beta-lactamase), forskolin EC10, beta-lactamase ratio; Potency, µM (titrated, usually from 38.2 µM), for the others: top-dose activity change, negative = inhibition, hits mostly activators; 71,000 compounds, 2.5% hits; active = well fitted activation curve with a large enough effect in the signal ratio, with a control signal flat, not every such curve was filed as active; inconclusive = small, poorly fitted or top-dose-only effect, or effect the other way, or a change in a side signal; the % refers to the signal ratio; also: % of control where 0% means no effect
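The 460nm/530nm emission ratio after CCF4 loading defined %Activity, from which AC50 values were obtained. CRE-bla CHO cells received compound dilution series together with an EC10 level of NKH 477 for 3 hours at 37 degrees Celsius.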
TSHR agonist = agonists of human thyroid stimulating hormone receptor; 73,000 compounds, 0.48% hits; HEK293-CNG-TSHR cells (CNG channel as cAMP sensor), membrane potential dye, cAMP; AID 926; P16473; Potency, µM (series often up to 57.1 µM), for inactives: at the highest dose activation, usual class: activators; active = well fitted activation curve with a large enough effect in the main read-out, with a control signal flat, not every such curve was filed as active; inconclusive = small, poorly fitted or top-dose-only effect, or a change in a side signal; inactive = no such curve, though single readings can be large or run the other way; % of control where 0% means no effect;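 also: the control signal comes from parental cells without the receptor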
Target sequence (P16473 whole entry, looked up): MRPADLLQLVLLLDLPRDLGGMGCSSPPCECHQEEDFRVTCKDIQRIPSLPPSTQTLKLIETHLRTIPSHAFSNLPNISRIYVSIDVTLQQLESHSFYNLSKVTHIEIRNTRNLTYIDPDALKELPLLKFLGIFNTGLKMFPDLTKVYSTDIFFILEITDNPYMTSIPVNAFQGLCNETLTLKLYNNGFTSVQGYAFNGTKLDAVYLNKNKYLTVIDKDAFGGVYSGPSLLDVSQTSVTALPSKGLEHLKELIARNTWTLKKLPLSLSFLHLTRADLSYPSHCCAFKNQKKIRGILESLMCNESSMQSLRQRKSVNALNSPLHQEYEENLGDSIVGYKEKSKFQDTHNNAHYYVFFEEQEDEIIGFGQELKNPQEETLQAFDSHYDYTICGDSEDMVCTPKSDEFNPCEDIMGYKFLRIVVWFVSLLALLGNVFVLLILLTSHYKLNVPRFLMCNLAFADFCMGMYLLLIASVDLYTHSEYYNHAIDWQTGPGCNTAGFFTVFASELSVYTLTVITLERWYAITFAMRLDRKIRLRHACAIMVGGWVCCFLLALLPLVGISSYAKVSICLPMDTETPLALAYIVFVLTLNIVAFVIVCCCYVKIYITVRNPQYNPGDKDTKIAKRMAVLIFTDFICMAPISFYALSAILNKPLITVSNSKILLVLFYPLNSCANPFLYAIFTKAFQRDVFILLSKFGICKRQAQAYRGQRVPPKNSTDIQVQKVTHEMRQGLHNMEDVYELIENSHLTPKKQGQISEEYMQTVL
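HEK 293 cells stably expressing TSHR and a cAMP-gated CNG channel; parental CNG-only cells as counterscreen. Cells preloaded 60 min with membrane potential dye plus 100 uM RO 20-1724, then compound 30 min; fluorescence read at 590 nm.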
The depositor's hits bear a star; ? = inconclusive; . = not tested or not shown; [ ] = remark or other dose. Unless noted, calls follow the shape of the dose curve; as a rule, active = well fitted curve in the direction sought with a large enough effect; inconclusive = small, poorly fitted or top-dose-only effect, or another doubt; inactive = no such curve, though single readings can be large; an effect the other way counts as inactive or inconclusive. Potency is read from the fitted curve at half-maximal effect.

SMILES | HEK293 cAMP ctrl | ERK AVP block | CRE Fsk mod | TSHR agonist
COC(=O)[C@@]1(Cc2ccccc2)[C@H]2c3cc(C(=O)N4CCCC4)n(Cc4ccccc4)c3C[C@H]2CN1C(=O)c1ccccc1 | 1.3µM* | -2% | -4% | ?
CSc1nc(N(CCO)CCO)c2sc3nc(-c4ccco4)c4c(c3c2n1)CCC4 | 25µM* | ? | ? | ?
CNC(=O)[C@H](C)/C=C(\c1cccnc1)C(NC(=O)OCc1ccccc1)c1ccc(C(=O)OC)cc1 (some centres undefined) | 6% | 3% | -10% | 1%
CC(C)(C)c1ccc(S(=O)(=O)N2CCN(CCC#N)CC2)cc1 | ? | 27% | 10% | ?
CCCOc1ccc(C(=O)C(c2ccccc2)N2CCOCC2)cc1 (centres undefined) | 25µM* | -5% | 11% | ?
Cc1ccc(S(=O)(=O)/C=C\C#N)cc1 | -14% | 20µM* | ? | 11%
COC(=O)c1ccc(OCC2c3cc(OC)c(OC)cc3CCN2C(=O)c2ccco2)cc1 (centres undefined) | 28% | ? | 1.6µM* | 32µM*
CCn1c(SCC(=O)N2CCN(c3ccccc3)CC2)nc2c(c1=O)SC(C)C2 (centres undefined) | 25µM* | . | 24% | ?
CC(C)(C)c1ccc(OCC(=O)O)c(Cl)c1 | 11%[11.4 µM] | -3%[11.5 µM] | -12%[7.6 µM] | 6%[11.4 µM]
CCOC(=O)c1[nH]c(C)c(C(=O)NC2CCCC2)c1C | 25µM* | -1% | 15% | ?
CC(=O)N1[C@H](Cc2ccccc2)C=C[C@]1(C)C(=O)NCCN1CCOCC1 | 6% | 14% | -1% | -3%
COc1ccc(O[C@H]2C=C[C@@H](c3ccccc3)O[C@H]2COC(=O)CC/C(C)=N\OC[C@@H](O)COCc2ccco2)cc1 | 21%[11.4 µM] | -11%[11.5 µM] | . | 5%[11.4 µM]
Cc1cc(NC(=O)c2cc(-c3ccccn3)nc3ccccc23)no1 | 18% | -21% | ? | 25%
CCOC(=O)C1CCCN(c2ncnc3c2oc2ccccc23)C1 (centres undefined) | ? | 25µM* | 25% | ?
CS(=O)(=O)N1CCCC(C(=O)NCc2ccc(F)cc2Cl)C1 (centres undefined) | 14% | -28% | 10µM* | 9%
COCCn1nnnc1C(c1ccccc1OC)N1CCN(c2ccccc2F)CC1 (centres undefined) | 7.9µM* | -15% | -11% | ?
CO[C@H]1[C@H](O[C@H]2O[C@@H](C)[C@@H](O[C@@H]3C[C@](C)(O)[C@H](O)[C@H](C)O3)[C@@H](N(C)C)[C@@H]2O)[C@@H](CC=O)C[C@@H](C)[C@@H](O[C@H]2CC[C@H](N(C)C)[C@H](C)O2)/C=C\C=C/C[C@@H](C)OC(=O)C[C@H]1O | 1%[25.6 µM] | -13%[25.7 µM] | -6%[17.1 µM] | 11%[25.6 µM]
C=CCSc1nc2c(c(=O)[nH]c(=O)n2C)n1C(C)C | 2% | -6% | 10µM* | 10%
CCOC(=O)CSc1nc2c(c(=O)[nH]c(=O)n2C)n1C/C=C(/C)Cl | 16% | -7% | ? | 7%
O=C(O)/C=C\C(=O)Nc1ncn[nH]1 | 3%[11.4 µM] | 11%[11.5 µM] | 7%[7.6 µM] | 2%[11.4 µM]
C[C@@H](N=C(N)N)C(=O)O | -1%[11.4 µM] | -14%[11.5 µM] | -4%[7.6 µM] | 0%[11.4 µM]
COCCn1c(=O)c(-c2ccc(OC)cc2)nc2cnc(Nc3ccccc3)nc21 | 13% | -9% | 0.32µM* | 4%
COc1ccc(Oc2ncc3nc(-c4ccccc4)c(=O)n(C[C@H]4CCCO4)c3n2)cc1 | 13% | ? | 24% | 14%
CCC(C)(C)C(=O)O[C@@H]1C[C@@H](C)C=C2C=C[C@H](C)[C@H](CC[C@@H]3C[C@@H](O)CC(=O)O3)[C@H]21 | 21% | 9% | 21% | .
c1ccc(N2CCN(c3ncnc4c3oc3ccccc34)CC2)cc1 | 20µM* | 32µM* | ? | ?
SMILES | HEK293 cAMP ctrl | ERK AVP block | CRE Fsk mod | TSHR agonist
O=C(c1cc(C(F)(F)F)cc(C(F)(F)F)c1)N1CCC2(CCCN(c3ccncc3)C2)CC1 | 7.9µM* | -5% | 26% | ?
CC(=O)OC[C@@H]1O[C@@H](O/N=C2/C[C@@H](O)[C@@H](O)[C@@H]3[C@@H]4C(=O)N(C5CCCCC5)C(=O)[C@H]4CC[C@H]23)[C@H](OC(C)=O)[C@H](OC(C)=O)[C@@H]1OC(C)=O | -1%[11.4 µM] | 19%[11.5 µM] | . | -14%[11.4 µM]
COc1ccccc1C(=O)Nc1c2c(nn1-c1cccc(C)c1C)CS(=O)(=O)C2 | 5µM* | -17% | 1.6µM* | ?
COC(=O)c1ccc(Nc2nc(C)cc(=O)[nH]2)cc1 | 13µM* | ? | ? | ?
Cc1ccc2c(c1)c(C)c(C)n2CC(O)Cn1nc(C)c(Br)c1C (centres undefined) | ? | -17% | 2µM* | ?
O=C(c1cc(C(F)(F)F)cc(C(F)(F)F)c1)N1CCC2(CC1)CCN(c1ncccn1)CC2 | 5% | 16% | 0% | -4%
Cc1cccc(-c2nnc3sc(-c4ccccc4)nn23)c1 | ? | -15% | ? | ?
COc1ccc(COC(=O)N/N=C2/C[C@@H](O)[C@@H](O)[C@@H]3[C@H]4C(=O)N(c5ccc(F)cc5F)C(=O)[C@@H]4CC[C@H]23)cc1 | 4%[11.4 µM] | -10%[11.5 µM] | . | -6%[11.4 µM]
CN(C)CCn1c(CO)nc2c1c(=O)n(C)c(=O)n2C | 1%[11.4 µM] | -25%[11.5 µM] | 4%[7.6 µM] | -4%[11.4 µM]
Cc1cccc(C(=O)O)c1C[C@H]1NCC[C@H]2c3ccccc3N[C@@H]12 | 0%[11.4 µM] | -2%[11.5 µM] | -5%[7.6 µM] | -5%[11.4 µM]
COc1ccccc1NS(=O)(=O)c1ccc(NC(C)=O)cc1 | -1% | -17% | -8% | 2%
COc1ccc(NC(=O)N2CC3(CCN(C(=O)c4c(C)noc4C)CC3)C2)cc1 | 13µM* | 10% | -5% | ?
CN1CCc2c(sc3c2c(=O)n(-c2ccccc2)c2nnc(SCc4ccc(F)cc4)n32)C1 | 15% | -12% | 10% | -1%
CS(=O)(=O)N1CCN(C(=O)c2csc3ccccc23)CC1 | 3% | 7% | 10µM* | -5%
COC(=O)C/C=C\[C@@H](C)[C@@H](/C=N\OCC[C@H]1C=C[C@H](OC(C)=O)[C@@H](COC(C)=O)O1)NS(=O)(=O)c1ccc(C)cc1 | 6%[11.4 µM] | 5%[11.5 µM] | . | -3%[11.4 µM]
Cc1noc(C)c1C(=O)N1CCC2(CCCN(c3ccncc3)C2)CC1 | 7% | 9% | -2% | -3%
CCc1ccccc1 | -7% | -5% | -10% | 0%
CCOC(=O)C1=C(C)NC(=O)N[C@@H]1c1coc2cc(C)cc(C)c2c1=O | 0%[11.4 µM] | -5%[11.5 µM] | ? | 2%[11.4 µM]
Cc1nc2sc3c(c2c2nc(-c4ccco4)nn12)CCCC3 | 32µM* | -12% | ? | ?
Cc1cccc(N2CCN(C(=O)CSCc3c(C)noc3C)CC2)c1C | ? | 25µM* | ? | ?
CCOC(=O)c1ccc(NC(=O)c2nn(CC)cc2Br)cc1 | 3% | -21% | 4% | 7%
CCOC(=O)C1CCCN(C(=O)c2cc3nc(-c4cccc(OC)c4)cc(C(F)(F)F)n3n2)C1 (centres undefined) | 17% | 16µM* | -17% | 14%
Nc1nc(-c2ccccc2)cc(C(F)(F)F)n1 | 20% | 5% | ? | -1%
CCCC(OC(=O)CN1C(=O)COc2ccccc21)C(=O)NC1CCCC1 (centres undefined) | 0.79µM* | -8% | 0% | ?
CCOC(=O)N1CCC(NC(=O)c2cc3c(-c4ccccc4F)nn(C)c3s2)CC1 | 0% | 5µM* | 15% | 6%
COc1ccccc1N=c1oc2cc(O)ccc2cc1C(=O)NCC1CCCO1 (centres undefined) | 1.6µM* | ? | 10µM* | ?
Cc1ccc(S(=O)(=O)N2CCN(CCO)CC2)cc1-c1nnc2c3ccccc3c(C)nn12 | 8% | -12% | ? | 16µM*
COc1cccc(-c2cc(NCc3cccc(C)c3)ncn2)c1 | ? | ? | 5µM* | ?
CCn1nc(C(=O)OCC(=O)c2c[nH]c3ccccc23)c2ccccc2c1=O | -28% | ? | 4µM* | -8%
